PubChem BioAssay (Tox21)
Results filed as inconclusive are left out. Calls of active or inactive are those of the source. Unless noted, calls come from the whole dose curve.

Assays:
[1] = qHTS assay to identify small molecule antagonists of the vitamin D receptor (VDR) signaling pathway - cell viability counter screen (AID 743225; active = well fitted curve in the direction sought with a large enough effect in the repeat runs; an effect the other way counts as inactive or inconclusive; note: % is set by controls: 0 for no effect and ±100 for the full control effect; nearly all actives have a fitted effect of over 50% in size)
Procedure, shortened: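 Compounds were pinned onto VDR-bla HEK 293T cells together with 1-alpha,25-dihydroxyvitamin D3 at 3 nM final. After 16 h at 37C and 5% CO2 plus the reporter readout, cell viability was measured by CellTiter-Glo luminescence (30 min, room temperature).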

[2] = qHTS assay to identify small molecule agonists of the NFkB signaling pathway - cell viability counter screen (AID 1159515); note: series mostly up to about 61 µM; % is set by controls: 0 for no effect and ±100 for the full control effect; nearly all actives have a fitted effect of over 55% in size
Procedure, shortened: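 Plate 2,000 NFkB-bla ME-180 cells/well; incubate overnight. Add compounds, 5 hr at 37 C. Add FRET substrate, 1.5 hr RT. Add CellTiter-Glo, 30 min RT; read luminescence.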

[3] = qHTS assay to identify small molecule agonists of the endoplasmic reticulum stress response signaling pathway - cell viability counter screen (AID 1159517);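 note: HeLa cells carrying an ER stress response element beta-lactamase reporter; series mostly up to about 61 µM; % is set by controls: 0 for no effect and ±100 for the full control effect; nearly all actives have a fitted effect of over 50% in size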
Procedure, shortened: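 Cpd-treated ESRE-bla HeLa (5 hr, 37 C) → LiveBLAzer 2 hr RT → CellTiter-Glo 30 min RT → luminescence.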

[4] = qHTS assay to identify small molecule antagonists of the retinoid-related orphan receptor gamma (ROR-gamma) signaling pathway - cell viability counter screen (AID 1159520; active = well fitted curve in the direction sought with a large enough effect in the repeat runs; an effect the other way counts as inactive or inconclusive; note: % is set by controls: 0 for no effect and ±100 for the full control effect; nearly all actives have a fitted effect of over 50% in size)
Procedure, shortened: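 Tet-on ROR gamma CHO cells (1,000/well) were plated 4 hr, given compounds in DMSO for 2 hr at 37 C, then induced with 1 uM final doxycycline for 16 hr. Viability was read as ATP by CellTiter-Glo luminescence after 30 min.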

[5] = qHTS assay to identify small molecule agonists of the AP-1 signaling pathway - cell viability counter screen (AID 1159525); note: nearly all actives have a fitted effect of over 55% in size
Procedure, shortened: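 Each titration point was normalised to DMSO and tetra n-octyl ammonium bromide controls. The read was Cell Titer Glo luminescence after 30 min at RT, following 5 h compound exposure of ME-180 AP-1-bla cells at 37 °C.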

[6] = qHTS assay to identify small molecule agonists of the AP-1 signaling pathway (AID 1159526); note: % is set by controls: 0 for no effect and ±100 for the full control effect
[7] = biological target: Retinoic acid receptor RXR-alpha (Homo sapiens) (UniProt P19793); assay: qHTS assay to identify small molecule agonists of the RXR signaling pathway (AID 1159527); note: % is set by controls: 0 for no effect and ±100 for the full control effect; nearly all actives have a fitted effect of over 35% in size
Retinoic acid receptor RXR-alpha (Homo sapiens), sequence (P19793 whole entry, looked up): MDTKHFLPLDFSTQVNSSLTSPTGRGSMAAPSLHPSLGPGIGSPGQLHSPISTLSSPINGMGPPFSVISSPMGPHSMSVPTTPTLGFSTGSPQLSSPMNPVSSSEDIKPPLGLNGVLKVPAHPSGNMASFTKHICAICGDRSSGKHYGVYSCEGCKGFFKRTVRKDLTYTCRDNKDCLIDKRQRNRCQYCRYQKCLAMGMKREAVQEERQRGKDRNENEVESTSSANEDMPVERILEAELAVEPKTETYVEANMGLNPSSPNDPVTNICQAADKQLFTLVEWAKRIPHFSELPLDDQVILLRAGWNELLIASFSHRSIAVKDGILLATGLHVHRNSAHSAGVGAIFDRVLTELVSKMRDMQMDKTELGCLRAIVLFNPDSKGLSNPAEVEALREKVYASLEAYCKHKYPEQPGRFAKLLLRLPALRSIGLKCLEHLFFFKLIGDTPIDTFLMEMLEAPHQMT
Procedure, shortened: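 Using 9-cis retinoic acid as the reference agonist, chemicals were tested in HEK 293T cells […] for 16 hr; substrate loading lasted 2 hr at room temperature.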

[8] = biological target: Nuclear receptor ROR-gamma (Homo sapiens) (UniProt P51449); assay: qHTS assay to identify small molecule antagonists of the retinoid-related orphan receptor gamma (ROR-gamma) signaling pathway (AID 1159521; active = well fitted curve in the direction sought with a large enough effect in the repeat runs; an effect the other way counts as inactive or inconclusive;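 note: CHO cells with doxycycline inducible ROR-gamma driving an RORE luciferase reporter; top concentration of the series differs between compounds; % is set by controls: 0 for no effect and ±100 for the full control effect; nearly all actives have a fitted effect of over 50% in size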)
Procedure, shortened: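 Test compounds were applied to Tet-on RORγ CHO cells 2 h ahead of doxycycline hyclate (1 uM final). Luciferase reporter activity was quantified by luminescence after 16 h at 37 C and 5% CO2.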

[9] = qHTS assay to identify small molecule agonists of the RXR signaling pathway - cell viability counter screen (AID 1159529; active = well fitted curve in the direction sought with a large enough effect in the repeat runs; an effect the other way counts as inactive or inconclusive)
Procedure, shortened: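 Compounds dissolved in DMSO were pinned onto HEK 293T cells carrying a beta-lactamase reporter under RXR-alpha control and incubated 16 hr. Cytotoxicity was then quantified by CellTiter-Glo luminescence.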

CC(=O)OCC(=O)[C@@]1(O)[C@H](C)C[C@H]2[C@@H]3CCC4=CC(=O)C=C[C@]4(C)[C@@]3(F)[C@@H](O)C[C@@]21C
inactive: outcome [1] | outcome [2] | outcome [3] | outcome [4] | outcome [5] | outcome [6] | Potency [7]

CCN(CC#N)c1cccc(C)c1
inactive: outcome [1] | outcome [2] | outcome [3] | outcome [4] | Potency [8] | outcome [5] | outcome [6] | Potency [7] | Potency [9]

CCOC(=O)CCC(=O)OCC
inactive: outcome [1] | outcome [2] | outcome [3] | outcome [4] | Potency [8] | outcome [6] | Potency [7] | Potency [9]

C=CC(=O)OCCCl
inactive: outcome [2] | outcome [3] | outcome [4] | Potency [8] | outcome [5] | outcome [6] | Potency [9]

CCCCCCCCCCCCSC
inactive: outcome [1] | outcome [2] | outcome [3] | outcome [4] | outcome [5] | outcome [6] | Potency [9]

CCN[C@@H]1C[C@H](N)[C@@H](OC2OC(CN)=CCC2N)[C@H](O)[C@H]1O[C@H]1OC[C@](C)(O)[C@H](NC)[C@H]1O (some centres undefined)
inactive: viability change, negative = cytotoxic [1] 2.46% [at 0.628 µM] | activity, negative = cytotoxic [2] 6.29% [at 0.628 µM] | activity, negative = cytotoxicity [4] 3.44% [at 0.349 µM] | activity change, negative = inhibition [8] 45.3% [at 0.35 µM] | activation [6] -3.82% [at 0.29 µM] | activation [7] 6.62% [at 0.29 µM] | activity change, negative = cytotoxicity [9] -0.24% [at 0.29 µM]

CCCCN1C=CN(C)C1
inactive: outcome [1] | outcome [2] | outcome [3] | activity, negative = cytotoxicity [4] 1.65% [at 19 µM] | activity change, negative = inhibition [8] 11.4% [at 19 µM] | viability change, negative = cytotoxic [5] 3.01% [at 15.8 µM] | activation [6] -8.87% [at 15.8 µM] | activation [7] 3.97% [at 15.8 µM] | activity change, negative = cytotoxicity [9] -11.3% [at 15.8 µM]

O=C(O)Cc1csc(-c2ccc(Cl)cc2)n1
inactive: outcome [1] | outcome [2] | outcome [3] | outcome [4] | Potency [8] | outcome [5] | outcome [6] | Potency [7] | Potency [9]

O=C(CO)[C@@H](O)[C@H](O)[C@H](O)CO
inactive: outcome [1] | outcome [2] | outcome [3] | outcome [4] | Potency [8] | outcome [5] | outcome [6] | Potency [7] | Potency [9]

CC1CCC(CO)CC1 (centres undefined)
inactive: outcome [1] | outcome [2] | outcome [3] | outcome [4] | Potency [8] | outcome [5] | outcome [6] | Potency [7] | Potency [9]

Nc1c2c(nc3c1CCC3)CCCC2
inactive: outcome [1] | outcome [2] | outcome [3] | outcome [4] | outcome [5] | outcome [6] | Potency [9]

c1ccc(Cc2ccccc2)cc1
inactive: outcome [1] | outcome [2] | outcome [3] | outcome [4] | Potency [8] | outcome [5] | outcome [6] | Potency [7] | Potency [9]

COCCOC[C@H](CC1(C(=O)NC2CCC(C(=O)O)CC2)CCCC1)C(=O)Oc1ccc2c(c1)CCC2 (some centres undefined)
inactive: outcome [2] | outcome [3] | outcome [4] | Potency [8] | outcome [5] | outcome [6] | Potency [7] | Potency [9]

COc1ccccc1OCC1CNC(=O)O1 (centres undefined)
inactive: outcome [1] | outcome [2] | outcome [3] | outcome [4] | Potency [8] | outcome [5] | outcome [6]

CC(C)(C#N)Nc1nc(Cl)nc(NC2CC2)n1
inactive: outcome [1] | outcome [2] | outcome [4] | Potency [8] | outcome [5] | outcome [6] | Potency [7] | Potency [9]

CO/N=C(\C(=O)N[C@@H]1C(=O)N2C(C(=O)O)=C(CSc3nc(=O)c(O)nn3C)CS[C@H]12)c1csc(N)n1
inactive: outcome [1] | outcome [2] | outcome [3] | outcome [4] | Potency [8] | outcome [5] | outcome [6] | Potency [7] | Potency [9]

Clc1cc(Cl)c(Cl)nc1Cl
inactive: outcome [1] | outcome [2] | outcome [3] | outcome [4] | Potency [8] | outcome [5] | outcome [6]

CCOc1ccccc1OCC
inactive: outcome [1] | outcome [2] | outcome [3] | Potency [8] | outcome [6] | Potency [7] | Potency [9]

NC(=O)Cc1cccc2ccccc12
inactive: outcome [2] | outcome [3] | outcome [4] | outcome [5] | outcome [6] | Potency [7] | Potency [9]

CC(=O)Nc1ccc(OCC(O)CNC(C)C)cc1 (centres undefined)
inactive: outcome [1] | outcome [2] | outcome [3] | outcome [4] | Potency [8] | outcome [5] | outcome [6] | Potency [7] | Potency [9]

CCN(Cc1ccccc1)c1ccccc1
inactive: outcome [1] | outcome [2] | outcome [3] | outcome [4] | outcome [5] | outcome [6] | Potency [7]

CC(C)(C)C(=O)c1ccccc1
inactive: outcome [1] | outcome [2] | outcome [3] | Potency [8] | outcome [6] | Potency [7] | Potency [9]

CC(=O)N1C[C@H](O)C[C@H]1C(=O)O
inactive: outcome [1] | outcome [2] | outcome [3] | outcome [4] | Potency [8] | outcome [5] | outcome [6]

CCCCN(CCC(=O)OCC)C(C)=O
inactive: outcome [1] | outcome [2] | outcome [5] | outcome [6] | Potency [7]

C=CCOCC(O)CO (centres undefined)
inactive: outcome [2] | outcome [3] | outcome [4] | Potency [8] | outcome [5] | outcome [6] | Potency [7]

C[N+]1(CC2COC(c3ccccc3)(c3ccccc3)O2)CCCCC1 (centres undefined)
inactive: outcome [1] | outcome [2] | outcome [3] | activity, negative = cytotoxicity [4] -0.623% [at 19 µM] | activity change, negative = inhibition [8] 7.79% [at 19 µM] | viability change, negative = cytotoxic [5] 0.502% [at 15.8 µM] | activation [6] -1.1% [at 15.8 µM] | activation [7] -0.901% [at 15.8 µM] | activity change, negative = cytotoxicity [9] -2.46% [at 15.8 µM]

O=C(O)CCSCCC(=O)O
inactive: outcome [2] | outcome [4] | Potency [8] | outcome [5] | outcome [6] | Potency [7]

CC(=O)O[C@@]12CO[C@@H]1C[C@H](O)[C@@]1(C)C(=O)[C@H](O)C3=C(C)[C@@H](OC(=O)[C@H](O)[C@@H](NC(=O)OC(C)(C)C)c4ccccc4)C[C@@](O)([C@@H](OC(=O)c4ccccc4)[C@H]21)C3(C)C
inactive: outcome [1] | outcome [2] | outcome [4] | Potency [8] | outcome [5] | outcome [6] | Potency [9]
